Screens: PubChem, National Center for Advancing Translational Sciences (NCATS)
Vaccinia Venus: inhibitors of vaccinia virus (Venus reporter) | Vaccinia virus Venus reporter expression, fluorescence | Potency, µM (highest dose often 36.5 µM), for inactives: at the top dose activity change, negative = inhibition, hits mostly inhibitors | 330,000 tested, 0.46% active | AID 720580; calls by dose curve; tested in A549 cells; note: potency is the fitted concentration of half-maximal effect; nearly all actives have a fitted effect of over 30% in size
HCMV antiviral: blocks human cytomegalovirus replication. activity change, negative = inhibition, % at 57.5 µM. HFF cells, HCMV-luciferase reporter, 72 h; stronger effect = lower value. 410,000 tested, 4.5% active; in the data active = activity change below about -60%; inconclusive = no clear call, values can overlap the other calls; inactive = above about -39%
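Two compound doses tested in HFFs infected with HCMV-luciferase, MOI 1 PFU/cell, 72 h at 37C. Lysate luminescence read with OneGlo; data normalized against buffer-only and 10uM Salinomycin inhibitor controls.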
Lassa entry inh: inhibitors of Lassa virus binding or cell entry; Potency, µM (doses to about 37.9 µM), inactives show at the top dose activity change, negative = inhibition, hits mostly inhibitors; 300,000 tested, 1.2% active; Lassa virus pseudotype entry inhibition, cell reporter; calls by dose curve; tested in HEK293 cells; note: potency is the fitted concentration of half-maximal effect; nearly all actives have a fitted effect of over 50% in size
Marburg entry inh: blocks Marburg virus binding to or entry into cells; Marburg virus pseudotyped entry inhibition, cell reporter; Potency, µM (top dose mostly 37.8 µM), inactives show top-dose activity change, negative = inhibition, hits mostly inhibitors; 300,000 tested, 1.8% active; AID 540276; calls by dose curve; tested in HEK293 cells; note: potency is the fitted concentration of half-maximal effect
VACV mCherry inh: vaccinia inhibition (mCherry reporter) | Vaccinia virus mCherry reporter infection, fluorescence | Potency, µM (titrated, usually from 36.5 µM), for inactives: at the top dose activity change, negative = inhibition, hits mostly inhibitors | 310,000 tested, 0.63% active; calls by dose curve; tested in A549 cells; note: potency is the fitted concentration of half-maximal effect; nearly all actives have a fitted effect of over 35% in size
FMDV antiviral: blocks foot and mouth disease virus; FMDV antiviral cell-based qHTS; Potency, µM (highest dose often 57.9 µM), without a hit: top-dose activity change, negative = inhibition, usual class: inhibitors; 410,000 tested, 1.2% active; AID 1159524; calls by dose curve; tested in HEK293T cells; note: read-out not given here; potency is the fitted concentration of half-maximal effect; nearly all actives have a fitted effect of over 45% in size
Starred values were filed as active, the others as inactive; i = inactive; ? = inconclusive; nt = no result given; [ ] = remark or other dose. Only some compounds are listed: those with a hit (about 6.5% of all), similar ones and a draw of the others. % is set by controls: 0 for no effect and ±100 for the full control effect.

SMILES | Vaccinia Venus | HCMV antiviral | Lassa entry inh | Marburg entry inh | VACV mCherry inh | FMDV antiviral
CCS(=O)(=O)c1ccc2oc(SCC(=O)NCCc3ccccc3)nc2c1 | ? | 31 | -23% | ? | 13µM* | -10%
COc1cccc(-n2c(SC)nnc2C2CCN(CCC(C)c3ccc(C)o3)CC2)c1 (stereo not given) | -5% | nt | nt | nt | -16% | -18%
COc1cc2c(cc1[N+](=O)[O-])-c1ccc([N+](=O)[O-])cc1C2 | nt | -68* | nt | nt | nt | nt
Cn1nc(-c2ccc(C(=O)Nc3ccc(F)cc3)cc2)c2ccccc2c1=O | -5% | -30 | ? | ? | 0% | 40µM*
COc1ccc(Cn2c(=O)c3cccnc3n(CC(=O)Nc3ccc(C)c(F)c3)c2=O)cc1 | -9% | 22 | nt | ? | -16% | -19%
Cc1ccc(-c2cn3cccnc3n2)cc1NC(=O)Cc1ccccc1 | 5% | 14 | 2%[46.1 µM] | nt | i | -18%
Cc1cc(C)c(C(=O)CSc2nnc(C)s2)c(C)c1 | -2% | -61* | 6%[46.1 µM] | 4%[46.1 µM] | -6% | 4%
O=C(O)[C@H]1CN[C@H](C(=O)O)C1 | nt | nt | nt | nt | nt | 19%
Cc1c(CN(C)C(=O)CSc2nc(-c3ccco3)cc(C(F)(F)F)n2)cnn1C | -15% | 8 | -2% | -9% | -16% | nt
CCOC(=O)c1c(-c2ccc(C)cc2)csc1NC(=S)NC(=O)c1ccccc1 | nt | ? | 2.1µM* | 1.8µM* | nt | ?
COc1ccc(OC)c(-c2csc(NC(=O)Cc3ccccc3OC)n2)c1 | ? | 30 | 7.9µM* | ? | -23% | 47%
COc1ccc(CCN2CCC(Nc3nc4ccccc4n3Cc3ccc(F)cc3)CC2)cc1 | 10µM* | nt | ? | 4.1µM* | 11µM* | 0%
CCS(=O)(=O)NCCc1sc2nc(-c3ccc(OC)cc3)nn2c1C | ? | ? | -15%[46.1 µM] | nt | ? | -25%
O=[N+]([O-])c1ccc(S(=O)(=O)Nc2nc3ccccc3nc2Nc2ccccc2)cc1 | -4% | -80* | -21% | ? | 7% | -16%
O=C(CSc1nnc(-c2c[nH]c3ccccc23)o1)N(Cc1ccccc1)c1ccc(F)cc1 | ? | nt | ? | 18µM* | ? | nt
CC(=O)Nc1ccc(CN(C)c2c(C)nc3ccc(C(=O)NC4CCN(Cc5ccccc5)CC4)cn23)cc1 | -22% | -97* | nt | nt | 0% | -18%
Cc1cc(C)c(C#N)c(SCc2nnc(-c3ccccc3)o2)n1 | -23% | -93* | 1.2µM* | 1.2µM* | -11% | ?
COc1ccccc1NC(=O)Cc1nnc(SCC(=O)NC2CCCC2)n1C | 10% | 52 | 1% | 10% | i | -3%
CCCN(C(=O)c1cc2c(s1)-c1ccccc1SC2)c1ccccc1F | -12% | -68* | ? | -5%[46.1 µM] | -11% | -19%
COC(=O)C1=NOC2(C=C(Br)C(OC)=C(Br)C2=O)C1 (stereo not given) | nt | nt | ? | -42%[14.2 µM] | nt | nt
CCOC(=O)c1c(NC(=O)c2ccc(-n3cnnn3)cc2)sc2c1CCCC2 | -8% | nt | 16µM* | ? | -12% | -25%
CCOc1ccc(NC(=O)c2ccccc2NC(=O)CN(C)CC(=O)Nc2ccc(C)cc2)cc1 | -19% | -34 | -19% | -26% | nt | ?
CCc1cccc(NC(=O)C2CCN(C(=O)c3cnn(-c4ccccc4)c3-n3cccc3)CC2)c1 | -27% | -5 | -23%[46.1 µM] | 2%[46.1 µM] | ? | ?
CCN(c1ccccc1)S(=O)(=O)c1ccc(F)c(C(=O)Nc2ccc(C)cc2)c1 | -13% | -29 | ? | nt | -12% | 0%
CNc1ccc(Br)cc(C(=O)/C=C/c2cccc(OC)c2OC)c1=O | nt | -92* | -21% | 11% | nt | 1%
SMILES | Vaccinia Venus | HCMV antiviral | Lassa entry inh | Marburg entry inh | VACV mCherry inh | FMDV antiviral
OC(CCN1CCCCC1)(c1ccccc1)c1ccccc1 | -9% | -81* | -20% | ? | -1% | -17%
C=CCOc1ccccc1/C=N/NC(=O)c1ccc(Cl)cc1Cl | -2% | 10 | -1% | ? | -14% | -2%
C[C@H]1CN(c2ccccc2)C(=O)[C@H]1CC(=O)Nc1ccc(Br)cc1 | nt | nt | -4%[46.1 µM] | nt | nt | nt
O=S(=O)(c1cccc(Cl)c1)N1CCCC1 | nt | -107* | 11% | 27% | nt | 7%
CCOC(=O)c1c(NC(=O)c2ccccc2Cl)sc2c1CCCC2 | -3% | -25 | ? | nt | -8% | -12%
COc1cc2c(cc1OC)CSC1C(=O)N(C)C(SC2)C(=O)N1C | nt | nt | nt | -4%[14.2 µM] | nt | nt
COc1ccccc1CNS(=O)(=O)c1cc(CN2C(=O)c3cccnc3C2=O)ccc1OC | nt | 23 | nt | nt | nt | 0%
COc1ccccc1CCn1cnc(-c2ccc(Cl)cc2)c1CC(C)C | nt | -25 | nt | nt | nt | nt
COc1ccccc1S(=O)(=O)N1CCN(c2nc(-c3cccs3)nc3ccccc23)CC1 | -10% | nt | nt | nt | i | nt
Cc1ccc(-c2nnc3sc(-c4ccncc4)nn23)cc1 | -8% | ? | 15% | 5.8µM* | -11% | 2%
Cc1ccc2oc(C(=O)N(Cc3ccccc3F)C3CCS(=O)(=O)C3)c(C)c2c1 (stereo not given) | -4% | 17 | -23%[46.1 µM] | ? | -11% | 0%
COc1ccc(NC(=O)CN2CCCCC2)cc1S(=O)(=O)N1CCCCC1 | -20% | 10 | ? | -19% | -7% | -5%
O=C(NCCCc1cnc[nH]1)NCCCN(Cc1ccc(Cl)cc1)c1ccc(Br)cn1 | -16% | nt | nt | nt | -7% | nt
Cc1cc(C(F)(F)F)c(C#N)c(SCC(=O)Nc2nc3ccccc3s2)n1 | 22% | -60* | ? | 4.5µM* | -7% | ?
Cc1c(Br)c(C(=O)NNC(=O)c2ccc(C(C)(C)C)cc2)nn1C | nt | -61* | nt | nt | nt | 28%
CC(C)(C)c1ccc(C(=O)O/N=C(\N)c2ccccn2)cc1 | -13% | -99* | ? | ? | i | 0.1µM*
CC1=CC(C)(C)Nc2ccc(OC(=O)CCN3C(=O)c4ccccc4C3=O)cc21 | 72% | -100* | ? | ? | -5% | ?
CCOc1ccc2ncc(S(=O)(=O)c3ccc(C)cc3)c(N3CCC4(CC3)OCCO4)c2c1 | ? | -90* | ? | ? | -29% | -22%
O=C(Nc1cccc(Br)c1)c1ccc(CN2CCc3ccccc3C2)cc1 | nt | -28 | nt | nt | nt | ?
Cc1ccc(-n2c(C)cc(/C=C3/C(=O)NC(=O)N(C)C3=O)c2C)cc1 | -12% | -5 | 10% | -1% | -12% | 13%
